The values below come from article PMC7862700, “An all-to-all approach to the identification of sequence-specific readers for epigenetic DNA modifications on cytosine”.

Common to all, as to assay: DAPPL (digital affinity profiling via proximity ligation, sequencing); 10 mM Tris-HCl pH 7.5, 50 mM NaCl, 1 mM DTT, 4% glycerol, room temperature, 30 min; GST-TFs on glutathione beads, 16-mer random dsDNA library, 0.1% formaldehyde crosslink after washing; high values mean tight binding
Assay [1] has as its target T1, FLI1 (Homo sapiens, UniProt Q01543 1-452).
T1 sequence: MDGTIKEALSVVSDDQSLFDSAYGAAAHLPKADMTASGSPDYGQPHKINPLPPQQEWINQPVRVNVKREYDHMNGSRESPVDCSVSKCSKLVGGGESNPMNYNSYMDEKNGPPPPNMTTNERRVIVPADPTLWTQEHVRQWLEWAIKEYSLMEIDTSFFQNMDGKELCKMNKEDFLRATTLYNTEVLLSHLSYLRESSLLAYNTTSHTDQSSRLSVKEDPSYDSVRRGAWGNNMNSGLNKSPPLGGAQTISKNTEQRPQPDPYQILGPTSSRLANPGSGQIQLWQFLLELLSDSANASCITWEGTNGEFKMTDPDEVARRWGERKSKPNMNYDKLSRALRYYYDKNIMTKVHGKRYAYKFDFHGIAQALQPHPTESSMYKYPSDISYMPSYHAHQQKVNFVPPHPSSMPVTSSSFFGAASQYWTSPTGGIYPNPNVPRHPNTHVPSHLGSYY
Particulars: protein: recombinant; tags: N-terminal GST; dsDNA, one strand shown. In outline: (§1)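 Pools of DNA-barcoded human transcription factors, expressed in yeast as GST fusions on glutathione beads and combined with a tag-only sample, were incubated with 200 nmole of a 16-mer random double-stranded DNA library. Incubation took 30 min at room temperature in Tris/NaCl/DTT/glycerol buffer and was followed by washing, 0.1% formaldehyde crosslinking, proximity ligation (BsaI/T4 ligase, 1 h, 37 °C), PCR amplification and sequencing on an Illumina NextSeq500. Binding signal is the ratio of a hexamer's read frequency for a factor to its frequency for the tag-only sample.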

Assay [2] deals with T2, ELK1 (Homo sapiens, UniProt P19419 1-428).
T2 sequence: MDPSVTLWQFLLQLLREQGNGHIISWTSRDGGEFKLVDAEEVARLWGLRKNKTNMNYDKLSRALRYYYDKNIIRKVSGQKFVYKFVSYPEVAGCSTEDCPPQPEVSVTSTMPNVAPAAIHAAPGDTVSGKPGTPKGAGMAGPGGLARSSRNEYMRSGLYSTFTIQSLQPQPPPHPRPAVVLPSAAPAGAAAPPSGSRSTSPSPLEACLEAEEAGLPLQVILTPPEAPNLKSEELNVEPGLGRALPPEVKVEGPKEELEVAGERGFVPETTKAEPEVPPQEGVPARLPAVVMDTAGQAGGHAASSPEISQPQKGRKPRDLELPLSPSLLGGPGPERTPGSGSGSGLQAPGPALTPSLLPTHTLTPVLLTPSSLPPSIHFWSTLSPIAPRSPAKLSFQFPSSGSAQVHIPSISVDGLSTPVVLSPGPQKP
Particulars: protein: recombinant; tags: N-terminal GST; dsDNA, one strand shown. The essentials:
as §1

The target in assay [3] is T3, GABPA (Homo sapiens, UniProt Q06546 1-454).
T3 sequence: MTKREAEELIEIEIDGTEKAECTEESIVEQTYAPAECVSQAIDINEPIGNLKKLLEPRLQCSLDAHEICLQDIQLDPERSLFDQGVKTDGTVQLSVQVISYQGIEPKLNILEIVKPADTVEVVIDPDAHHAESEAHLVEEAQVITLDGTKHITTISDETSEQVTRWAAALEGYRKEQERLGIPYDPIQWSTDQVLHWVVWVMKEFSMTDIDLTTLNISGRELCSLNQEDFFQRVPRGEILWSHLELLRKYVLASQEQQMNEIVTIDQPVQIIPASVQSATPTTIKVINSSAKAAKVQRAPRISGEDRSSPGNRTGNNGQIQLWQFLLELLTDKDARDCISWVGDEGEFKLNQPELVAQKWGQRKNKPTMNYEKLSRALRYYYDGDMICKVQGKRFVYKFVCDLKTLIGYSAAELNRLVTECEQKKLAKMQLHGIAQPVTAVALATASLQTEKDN
Particulars: protein: recombinant; tags: N-terminal GST; dsDNA, one strand shown. The essentials: as §1

For assay [4], the target named is T4, ERG (Homo sapiens, UniProt P11308 1-479).
T4 sequence: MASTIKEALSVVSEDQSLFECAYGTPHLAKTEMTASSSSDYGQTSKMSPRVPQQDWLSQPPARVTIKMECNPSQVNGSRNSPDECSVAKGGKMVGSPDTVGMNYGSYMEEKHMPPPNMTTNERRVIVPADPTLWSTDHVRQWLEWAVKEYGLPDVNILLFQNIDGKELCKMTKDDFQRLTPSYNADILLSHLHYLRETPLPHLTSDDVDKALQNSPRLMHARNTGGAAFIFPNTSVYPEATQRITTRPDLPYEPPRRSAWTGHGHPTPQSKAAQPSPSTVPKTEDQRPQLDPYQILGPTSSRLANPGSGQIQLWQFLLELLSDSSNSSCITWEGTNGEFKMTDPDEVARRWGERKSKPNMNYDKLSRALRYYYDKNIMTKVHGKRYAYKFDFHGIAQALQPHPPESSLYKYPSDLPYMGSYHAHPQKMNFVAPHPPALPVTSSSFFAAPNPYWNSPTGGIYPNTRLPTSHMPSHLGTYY
The note with it: protein: recombinant; tags: N-terminal GST; dsDNA, one strand shown. In outline:
as §1

The target of assay [5] is ELF1 (Homo sapiens, UniProt P32519 1-619). Particulars: protein: recombinant; tags: N-terminal GST; dsDNA, one strand shown. In outline: as §1
Sequence of ELF1 (P32519 whole entry): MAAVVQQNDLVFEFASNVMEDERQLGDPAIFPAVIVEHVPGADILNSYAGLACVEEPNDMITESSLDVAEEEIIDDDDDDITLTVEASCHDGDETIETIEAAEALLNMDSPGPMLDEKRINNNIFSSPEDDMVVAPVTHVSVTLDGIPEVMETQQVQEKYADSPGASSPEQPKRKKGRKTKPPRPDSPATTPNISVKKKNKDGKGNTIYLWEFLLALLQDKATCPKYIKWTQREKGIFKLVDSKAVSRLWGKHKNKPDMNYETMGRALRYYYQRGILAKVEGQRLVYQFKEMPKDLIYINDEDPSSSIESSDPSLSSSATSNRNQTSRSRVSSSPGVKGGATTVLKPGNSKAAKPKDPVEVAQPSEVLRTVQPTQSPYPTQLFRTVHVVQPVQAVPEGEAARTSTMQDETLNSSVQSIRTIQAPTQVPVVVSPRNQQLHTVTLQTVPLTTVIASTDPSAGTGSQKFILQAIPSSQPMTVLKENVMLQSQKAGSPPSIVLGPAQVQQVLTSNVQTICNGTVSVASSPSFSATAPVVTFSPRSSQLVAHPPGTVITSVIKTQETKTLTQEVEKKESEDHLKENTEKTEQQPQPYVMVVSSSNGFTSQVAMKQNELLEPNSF
In assay [6] the target is T5, EHF (Homo sapiens, UniProt Q9NZC4 1-300).
T5 sequence: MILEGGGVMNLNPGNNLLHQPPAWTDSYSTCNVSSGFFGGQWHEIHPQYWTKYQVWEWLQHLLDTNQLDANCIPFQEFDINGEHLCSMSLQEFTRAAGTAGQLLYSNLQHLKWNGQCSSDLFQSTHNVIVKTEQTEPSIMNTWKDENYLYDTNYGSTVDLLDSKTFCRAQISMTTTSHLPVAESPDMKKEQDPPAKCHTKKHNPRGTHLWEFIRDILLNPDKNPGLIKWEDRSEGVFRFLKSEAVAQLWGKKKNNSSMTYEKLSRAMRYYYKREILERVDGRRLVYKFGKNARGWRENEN
Particulars: protein: recombinant; tags: N-terminal GST; dsDNA, one strand shown. The essentials:
as §1

In assay [7] the target is SPI1 (Homo sapiens, UniProt P17947 1-270). Particulars: protein: recombinant; tags: N-terminal GST; dsDNA, one strand shown. In outline:
as §1

Assay [8] addresses SPIB (Homo sapiens, UniProt Q01892 1-262). Particulars: protein: recombinant; tags: N-terminal GST; dsDNA, one strand shown. The essentials:
as §1

Assay [9] concerns the target T6, ELK3 (Homo sapiens, UniProt P41970 1-407).
T6 sequence: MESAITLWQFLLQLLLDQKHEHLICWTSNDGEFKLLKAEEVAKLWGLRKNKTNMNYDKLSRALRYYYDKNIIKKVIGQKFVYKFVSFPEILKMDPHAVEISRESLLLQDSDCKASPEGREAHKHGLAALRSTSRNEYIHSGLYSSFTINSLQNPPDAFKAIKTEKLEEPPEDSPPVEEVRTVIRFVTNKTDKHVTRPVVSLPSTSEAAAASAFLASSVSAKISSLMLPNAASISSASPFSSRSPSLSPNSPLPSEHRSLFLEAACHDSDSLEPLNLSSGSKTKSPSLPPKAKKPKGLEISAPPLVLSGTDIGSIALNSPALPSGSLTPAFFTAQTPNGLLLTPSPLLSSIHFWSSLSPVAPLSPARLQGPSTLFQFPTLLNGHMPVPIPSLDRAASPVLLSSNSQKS
The note with it: protein: recombinant; tags: N-terminal GST; dsDNA, one strand shown. In outline:
as §1

Assay [10] concerns the target T7, FEV (Homo sapiens, UniProt Q99581 1-238).
T7 sequence: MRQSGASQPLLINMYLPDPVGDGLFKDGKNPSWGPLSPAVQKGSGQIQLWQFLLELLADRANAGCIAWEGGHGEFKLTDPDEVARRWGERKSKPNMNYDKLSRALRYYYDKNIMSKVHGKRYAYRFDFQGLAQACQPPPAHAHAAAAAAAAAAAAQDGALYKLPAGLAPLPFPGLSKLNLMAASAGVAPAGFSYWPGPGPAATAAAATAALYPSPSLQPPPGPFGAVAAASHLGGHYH
Particulars: protein: recombinant; tags: N-terminal GST; dsDNA, one strand shown. In outline:
as §1

For assay [11], the target named is ETV5 (Homo sapiens, UniProt P41161 1-510). The note with it: protein: recombinant; tags: N-terminal GST; dsDNA, one strand shown. In outline: as §1
Sequence of ETV5 (P41161 whole entry): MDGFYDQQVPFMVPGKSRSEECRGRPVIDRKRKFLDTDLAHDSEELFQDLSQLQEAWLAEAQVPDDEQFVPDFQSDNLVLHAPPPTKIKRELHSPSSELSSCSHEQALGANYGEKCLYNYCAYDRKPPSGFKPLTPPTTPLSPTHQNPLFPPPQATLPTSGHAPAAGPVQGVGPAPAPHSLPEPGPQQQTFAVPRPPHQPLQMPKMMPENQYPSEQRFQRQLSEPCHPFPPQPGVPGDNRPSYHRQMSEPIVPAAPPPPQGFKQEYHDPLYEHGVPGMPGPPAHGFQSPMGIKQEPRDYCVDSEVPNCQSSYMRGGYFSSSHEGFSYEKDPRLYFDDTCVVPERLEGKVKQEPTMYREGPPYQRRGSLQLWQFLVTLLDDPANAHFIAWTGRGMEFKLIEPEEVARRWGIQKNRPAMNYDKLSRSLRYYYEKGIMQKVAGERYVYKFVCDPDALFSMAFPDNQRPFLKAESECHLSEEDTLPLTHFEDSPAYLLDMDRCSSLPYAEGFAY
In assay [12] the target is HSF1 (Homo sapiens, UniProt Q00613 1-529). Particulars: protein: recombinant; tags: N-terminal GST; chain copies: 3; dsDNA, one strand shown. The essentials:
as §1

The target in assay [13] is T8, SPIC (Homo sapiens, UniProt Q8N5J4 1-248).
T8 sequence: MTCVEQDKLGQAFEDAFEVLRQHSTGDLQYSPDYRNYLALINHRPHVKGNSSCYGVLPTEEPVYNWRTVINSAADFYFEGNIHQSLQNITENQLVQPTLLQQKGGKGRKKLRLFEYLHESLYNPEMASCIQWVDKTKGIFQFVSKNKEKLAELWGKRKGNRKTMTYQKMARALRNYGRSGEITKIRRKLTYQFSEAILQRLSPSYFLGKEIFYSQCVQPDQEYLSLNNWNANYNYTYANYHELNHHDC
The note with it: protein: recombinant; tags: N-terminal GST; dsDNA, one strand shown. The essentials:
as §1

For assay [14], the target named is ELF4 (Homo sapiens, UniProt Q99607 1-663). The note with it: protein: recombinant; tags: N-terminal GST; dsDNA, one strand shown. The essentials: as §1
Sequence of ELF4 (Q99607 whole entry): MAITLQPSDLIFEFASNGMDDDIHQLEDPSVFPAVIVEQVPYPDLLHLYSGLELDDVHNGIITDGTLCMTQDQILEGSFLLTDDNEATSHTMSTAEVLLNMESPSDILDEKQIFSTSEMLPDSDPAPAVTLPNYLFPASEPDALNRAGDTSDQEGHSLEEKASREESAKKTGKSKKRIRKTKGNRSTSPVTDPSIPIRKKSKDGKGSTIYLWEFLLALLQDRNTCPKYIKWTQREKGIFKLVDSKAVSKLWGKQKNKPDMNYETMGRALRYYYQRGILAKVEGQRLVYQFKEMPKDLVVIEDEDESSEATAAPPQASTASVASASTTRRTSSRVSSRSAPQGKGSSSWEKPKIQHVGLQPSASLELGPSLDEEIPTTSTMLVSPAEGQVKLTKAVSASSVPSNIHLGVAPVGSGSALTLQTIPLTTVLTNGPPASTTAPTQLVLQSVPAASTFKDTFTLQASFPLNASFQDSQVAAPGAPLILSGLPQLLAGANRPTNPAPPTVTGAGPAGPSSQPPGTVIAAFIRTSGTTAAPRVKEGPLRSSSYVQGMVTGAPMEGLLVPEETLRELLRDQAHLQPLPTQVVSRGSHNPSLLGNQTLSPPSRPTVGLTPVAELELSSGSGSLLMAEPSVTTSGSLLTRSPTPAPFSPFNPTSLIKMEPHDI
Assay [15] deals with T9, ELK4 (Homo sapiens, UniProt P28324-2 1-405).
T9 sequence: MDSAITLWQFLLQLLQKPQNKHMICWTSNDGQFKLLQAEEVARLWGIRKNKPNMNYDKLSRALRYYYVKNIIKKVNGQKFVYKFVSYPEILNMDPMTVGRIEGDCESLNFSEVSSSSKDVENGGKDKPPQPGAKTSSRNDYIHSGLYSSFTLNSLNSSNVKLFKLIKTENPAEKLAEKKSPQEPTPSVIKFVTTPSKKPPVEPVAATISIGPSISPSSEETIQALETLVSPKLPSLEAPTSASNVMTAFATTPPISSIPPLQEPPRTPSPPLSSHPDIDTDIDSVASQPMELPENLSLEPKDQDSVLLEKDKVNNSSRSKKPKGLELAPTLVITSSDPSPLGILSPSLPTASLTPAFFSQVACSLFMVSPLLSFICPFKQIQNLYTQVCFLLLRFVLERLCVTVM
The note with it: protein: recombinant; tags: N-terminal GST; dsDNA, one strand shown. In outline: as §1

Assay [16] deals with T10, ETV2 (Homo sapiens, UniProt O00321 1-342).
T10 sequence: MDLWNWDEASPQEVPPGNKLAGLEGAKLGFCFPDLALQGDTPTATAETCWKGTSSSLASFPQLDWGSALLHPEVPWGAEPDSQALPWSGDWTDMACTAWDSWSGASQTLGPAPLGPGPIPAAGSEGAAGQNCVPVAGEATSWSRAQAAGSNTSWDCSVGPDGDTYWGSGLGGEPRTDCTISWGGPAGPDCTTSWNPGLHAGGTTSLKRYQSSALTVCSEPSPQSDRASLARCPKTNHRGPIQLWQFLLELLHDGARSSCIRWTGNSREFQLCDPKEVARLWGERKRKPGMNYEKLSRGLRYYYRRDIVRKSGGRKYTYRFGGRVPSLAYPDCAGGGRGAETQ
Particulars: protein: recombinant; tags: N-terminal GST; dsDNA, one strand shown. The essentials: as §1

Assay [17] deals with T11, ELF3 (Homo sapiens, UniProt P78545 1-371).
T11 sequence: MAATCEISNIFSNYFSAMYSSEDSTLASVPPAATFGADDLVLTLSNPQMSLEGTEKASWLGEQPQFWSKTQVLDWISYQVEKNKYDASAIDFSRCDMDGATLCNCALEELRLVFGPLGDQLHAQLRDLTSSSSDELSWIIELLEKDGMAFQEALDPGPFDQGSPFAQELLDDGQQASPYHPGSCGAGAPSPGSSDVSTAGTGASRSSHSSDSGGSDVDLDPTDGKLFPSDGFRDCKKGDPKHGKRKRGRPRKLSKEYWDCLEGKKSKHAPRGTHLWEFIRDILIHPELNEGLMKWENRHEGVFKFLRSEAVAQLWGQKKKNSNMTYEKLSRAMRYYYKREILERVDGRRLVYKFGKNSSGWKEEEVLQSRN
The note with it: protein: recombinant; tags: N-terminal GST; dsDNA, one strand shown. The essentials: as §1

For assay [18], the target named is CRX (Homo sapiens, UniProt O43186 1-299). Particulars: protein: recombinant; tags: N-terminal GST; dsDNA, one strand shown. The essentials: as §1
Sequence of CRX (O43186 whole entry): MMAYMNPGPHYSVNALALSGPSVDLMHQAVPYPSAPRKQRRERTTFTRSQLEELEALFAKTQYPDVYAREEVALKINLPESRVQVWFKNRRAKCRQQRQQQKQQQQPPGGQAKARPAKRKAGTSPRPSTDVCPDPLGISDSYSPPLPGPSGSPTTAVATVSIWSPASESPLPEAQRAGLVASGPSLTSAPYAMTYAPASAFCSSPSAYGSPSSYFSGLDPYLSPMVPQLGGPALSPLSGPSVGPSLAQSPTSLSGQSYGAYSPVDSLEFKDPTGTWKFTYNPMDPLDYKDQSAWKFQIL

Sequence of SPIB (Q01892 whole entry): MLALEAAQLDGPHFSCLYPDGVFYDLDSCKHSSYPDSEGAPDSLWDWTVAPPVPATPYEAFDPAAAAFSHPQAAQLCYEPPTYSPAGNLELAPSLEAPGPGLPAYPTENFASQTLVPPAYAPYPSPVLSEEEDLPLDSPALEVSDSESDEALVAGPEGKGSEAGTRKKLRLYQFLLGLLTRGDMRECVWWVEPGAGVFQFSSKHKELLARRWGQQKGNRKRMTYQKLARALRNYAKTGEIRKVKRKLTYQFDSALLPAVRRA
Sequence of HSF1 (Q00613 whole entry): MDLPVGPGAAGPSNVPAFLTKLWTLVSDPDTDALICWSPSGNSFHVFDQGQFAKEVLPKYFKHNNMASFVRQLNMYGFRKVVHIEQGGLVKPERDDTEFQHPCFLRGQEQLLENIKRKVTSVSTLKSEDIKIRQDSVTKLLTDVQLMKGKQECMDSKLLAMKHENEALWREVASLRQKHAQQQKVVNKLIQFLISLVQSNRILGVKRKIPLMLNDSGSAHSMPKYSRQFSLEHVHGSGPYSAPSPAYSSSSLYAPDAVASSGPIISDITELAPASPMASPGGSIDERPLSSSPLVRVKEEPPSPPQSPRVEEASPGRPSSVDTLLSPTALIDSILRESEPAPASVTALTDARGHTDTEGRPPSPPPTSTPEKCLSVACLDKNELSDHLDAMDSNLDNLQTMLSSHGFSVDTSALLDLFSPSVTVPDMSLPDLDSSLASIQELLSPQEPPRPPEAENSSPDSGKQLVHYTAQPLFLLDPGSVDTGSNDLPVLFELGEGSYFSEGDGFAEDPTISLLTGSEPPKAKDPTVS

In the case of TCCCAG, the binding signal in [1] is 1.05 fold enrichment (6-mer frequency, TF over GST control); in assay [2] it was 1.09 fold enrichment (6-mer frequency, TF over GST control); in assay [3] it was 1.08 fold enrichment (6-mer frequency, TF over GST control); in assay [4] it was 1.07 fold enrichment (6-mer frequency, TF over GST control); in [5] it was 1.08 fold enrichment (6-mer frequency, TF over GST control); in assay [6] it was 1.1 fold enrichment (6-mer frequency, TF over GST control). In addition, the binding signal in assay [7] is 1.11 fold enrichment (6-mer frequency, TF over GST control); in assay [8], 1.08 fold enrichment (6-mer frequency, TF over GST control); in [9], 1.11 fold enrichment (6-mer frequency, TF over GST control); in assay [10], 1.08 fold enrichment (6-mer frequency, TF over GST control); in assay [11], 1.06 fold enrichment (6-mer frequency, TF over GST control); in assay [12], 1.16 fold enrichment (6-mer frequency, TF over GST control). The binding signal is 1.01 fold enrichment (6-mer frequency, TF over GST control) in assay [13]; 1.15 fold enrichment (6-mer frequency, TF over GST control) in [14]; 1.25 fold enrichment (6-mer frequency, TF over GST control) in assay [15]; 1.02 fold enrichment (6-mer frequency, TF over GST control) in assay [16]; 1.14 fold enrichment (6-mer frequency, TF over GST control) in [17]; 1.19 fold enrichment (6-mer frequency, TF over GST control) in assay [18].
